# Test results published in PubChem BioAssay AID504339 (National Center for Advancing Translational Sciences (NCATS), 2011).
# The campaign covered roughly 390,000 compounds. About 17,000 (4.4%) were called active. Another 8% or so got no clear call; they are omitted. Calls follow the shape of the dose curve; as a rule, active = well fitted inhibition curve with a large enough effect; inconclusive = small, poorly fitted or top-dose-only effect; inactive = no such curve, though single readings can be large or run the other way. The entries come from a sample that favours actives as a whole. Entries that show only a call come without a potency.
# Molecular target: Lysine-specific demethylase 4A (Homo sapiens) (UniProt O75164)
# Test: qHTS Assay for Inhibitors of JMJD2A-Tudor Domain; also: nearly all actives have a fitted effect of over 50% in size
# Settings: AlphaScreen JMJD2A-Tudor / H3K4me3 peptide binding; series mostly up to 114 µM
# Potency is read from the fitted curve at half-maximal effect.
# Chain of Lysine-specific demethylase 4A (Homo sapiens) (O75164 whole entry, looked up, the tested form may be a part): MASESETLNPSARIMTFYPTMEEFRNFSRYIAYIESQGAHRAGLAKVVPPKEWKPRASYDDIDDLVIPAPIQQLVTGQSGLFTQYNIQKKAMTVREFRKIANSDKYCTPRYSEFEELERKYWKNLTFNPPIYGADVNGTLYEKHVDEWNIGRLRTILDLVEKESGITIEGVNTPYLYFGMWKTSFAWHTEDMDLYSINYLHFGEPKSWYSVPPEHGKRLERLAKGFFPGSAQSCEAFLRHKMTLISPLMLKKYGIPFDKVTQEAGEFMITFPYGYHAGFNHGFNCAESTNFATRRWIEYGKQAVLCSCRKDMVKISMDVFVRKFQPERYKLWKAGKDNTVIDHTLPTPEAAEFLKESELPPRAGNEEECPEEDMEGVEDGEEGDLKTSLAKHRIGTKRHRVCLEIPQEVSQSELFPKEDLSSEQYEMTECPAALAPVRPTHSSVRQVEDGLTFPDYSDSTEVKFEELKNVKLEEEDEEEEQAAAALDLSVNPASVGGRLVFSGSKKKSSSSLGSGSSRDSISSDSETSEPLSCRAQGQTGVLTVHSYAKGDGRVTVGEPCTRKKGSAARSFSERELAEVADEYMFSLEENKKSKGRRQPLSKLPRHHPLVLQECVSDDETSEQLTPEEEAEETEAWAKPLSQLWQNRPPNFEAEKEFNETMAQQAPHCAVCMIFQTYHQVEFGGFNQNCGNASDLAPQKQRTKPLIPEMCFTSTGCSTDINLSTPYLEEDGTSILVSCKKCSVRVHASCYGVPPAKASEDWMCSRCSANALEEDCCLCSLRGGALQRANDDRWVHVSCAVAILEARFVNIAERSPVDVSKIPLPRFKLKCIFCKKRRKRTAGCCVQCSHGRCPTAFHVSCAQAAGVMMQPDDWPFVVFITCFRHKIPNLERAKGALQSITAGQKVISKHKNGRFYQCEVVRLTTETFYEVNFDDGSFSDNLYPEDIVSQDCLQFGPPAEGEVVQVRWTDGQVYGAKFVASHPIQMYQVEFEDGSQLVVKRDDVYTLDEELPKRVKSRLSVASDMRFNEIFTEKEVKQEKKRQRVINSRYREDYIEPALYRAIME
row,Structure (SMILES),Potency
1,C/C(=N/NC(=O)c1ccn(C)n1)c1ccncc1,inactive
2,C=CCNC(=S)N/N=C/c1ccc(C)s1,inactive
3,Cc1cccc(-n2cnc(C(=O)Nc3cccnc3)c2)n1,inactive
4,CCCn1c2ccccc2c2cnn(CC(=O)NCCCOC(C)C)c(=O)c21,inactive
5,Cc1cc(Br)ccc1NC(=O)Cn1cnc2sc(C)c(S(=O)(=O)N3CCN(C)CC3)c2c1=O,inactive
6,COc1ccc(NC(=O)C2CCCN(S(=O)(=O)c3c(C)[nH]c(=O)[nH]c3=O)C2)c(OC)c1 (centres undefined),inactive
7,N#Cc1nc(-c2ccc(OCc3ccccc3)cc2)oc1NCCCN1CCOCC1,35.5 µM (active)
8,CC(C)Oc1ccc(CCc2nnc(SCC(=O)O)n2-c2ccccc2)cc1,inactive
9,O=c1[nH]n(-c2ccc([N+](=O)[O-])cc2)c(=O)c2ccccc12,39.8 µM (active)
10,Cc1onc(-c2ccc(F)cc2F)c1C(=O)Nc1cccc(C(F)(F)F)c1,inactive
11,COc1ccc(-c2nc(CN3CCC(C(=O)NCCN(CC(C)C)CC(C)C)CC3)c(C)o2)cc1OC,inactive
12,CCCCc1nn2c(=O)cc(COC(=O)c3ccc(NC(=O)c4ccccc4C)cc3)nc2s1,inactive
13,Cc1ccc(CCNC(=O)Cn2c(-c3cccs3)cc3cc(F)ccc32)cc1,inactive
14,O=C(COC(=O)c1ccccc1F)Nc1cc(S(=O)(=O)N2CCOCC2)ccc1N1CCCC1,inactive
15,COc1ccc(-c2noc(CSc3nc4ccc(C)cc4[nH]3)n2)cc1,inactive
16,Cc1ccnc2nc(C(=O)Nc3nnc(-c4ccccc4)o3)nn12,inactive
17,Nc1nnnn1/N=C/c1cccs1,inactive
18,CCOc1ccc(NC(=O)c2cc3c(=O)n(Cc4cccs4)ccc3nc2C)cc1,inactive
19,O=C(NCCCN1CCOCC1)c1ccc2c(c1)N(Cc1cccc(F)c1)C(=O)c1ccccc1S2,inactive
20,C=CCOc1c(CNn2cn[nH]c2=S)cccc1OC,3.55 µM (active)
21,Cc1ccc(NC(=O)c2cn3c4c(ccc(Cl)c4c2=O)OC(C)C3)cc1C (centres undefined),inactive
22,CN(C)S(=O)(=O)c1ccc(C(=O)N(Cc2cccnc2)c2nc3c(F)cc(F)cc3s2)cc1,inactive
23,CCOC(=O)c1sc2nc(CSCC(=O)OCc3ccc(C(=O)OC)o3)[nH]c(=O)c2c1C,inactive
24,O=C1CC(c2nnc(Cc3ccc(Cl)cc3)o2)CN1c1ccccc1 (centres undefined),inactive
25,Cc1cccc(C)c1-n1c(C)cc(/C=C2\C(=O)NN(c3ccccc3)C2=O)c1C,22.4 µM (active)
26,Cc1oc2c(C)c3oc(=O)c(CC(=O)N[C@@H](CC(C)C)C(=O)N[C@@H](Cc4ccccc4)C(=O)O)c(C)c3cc2c1C,56.2 µM (active)

row,Structure (SMILES),Potency
1,CCc1ccc(Sc2cc(C(=O)NCCCOC(C)C)c3ccccc3n2)cc1,inactive
2,Oc1ccc(N=Cc2sc3ccccc3c2Cl)cc1,50.1 µM (active)
3,COc1cc(C(=O)Nc2ccc(OCc3cc(=O)n4ccc(C)cc4n3)cc2)cc(OC)c1OC,inactive
4,Cc1ccc2[nH]cc(CCCN3C(=O)c4ccccc4C3=O)c2c1,22.4 µM (active)
5,CCc1cccc(C)c1NC(=O)COC(=O)CNC(=O)c1cccs1,inactive
6,COc1ccc(N(Cc2ccc(N(C)C)cc2)C(=O)c2ccc(S(C)(=O)=O)cc2)cc1,63.1 µM (active)
7,COc1ccccc1C(=O)N/C(=C/c1ccco1)C(=O)Nc1ccc(C(=O)O)cc1,25.1 µM (active)
8,Cc1ccc(Cl)cc1NC(=O)CSc1nccn1C,inactive
9,CCOC(=O)c1cnc(SCC(=O)NCc2ccco2)nc1N,inactive
10,Cc1ccc(CN2C(=O)N/C(=C/c3cc(C)n(-c4ccccn4)c3C)C2=O)cc1,inactive
11,COc1ccc(-n2cnc3cc(NCc4ccco4)ccc32)cc1,50.1 µM (active)
12,COc1ccccc1C(=O)Nc1c(C(=O)N(C)Cc2ccccc2)sc2nc(C)c(Cl)c(C)c12,inactive
13,CCN1CCC(N(Cc2ccc(F)cc2)C(=O)Nc2cc(C)ccc2C)CC1,inactive
14,COc1cccc(-n2c(=S)sc3c(=O)n(-c4ccccc4C)c(SCC(=O)O)nc32)c1,inactive
15,COC(=O)c1cccc(N(CC(=O)NCC2CCCO2)C(=O)CCC(=O)Nc2cc(C)on2)c1 (centres undefined),inactive
16,CCOC(=O)c1cc2c(=O)n3ccccc3nc2n(CC2CCCO2)c1=NC(=O)c1ccccc1F (centres undefined),inactive
17,CCN(CC)c1ccc(NC(=O)CN2C(=O)c3cccnc3Oc3ccc(Cl)cc32)c(C)c1,inactive
18,Oc1ccc(Cl)cc1C1C=C(c2ccc3c(c2)OCO3)NC(c2ccc(F)c(Br)c2)N1 (centres undefined),inactive
19,Cc1cccc(Cn2c(CN3CCC(C(=O)NCc4ccccc4Cl)CC3)cc3ccccc32)c1,inactive
20,Cc1cccc(C(=O)NCCc2nc3ccccc3n2Cc2ccccc2Cl)c1,inactive
21,CC(C)(C)c1ccc(C(=O)N2CCC(c3nc(-c4ccc(S(=O)(=O)N5CCCC5)cc4)no3)CC2)cc1,inactive
22,Cc1ccc(NC(=O)CSc2nc3c([nH]c4ccccc43)c(=O)n2-c2ccccc2)cc1Cl,inactive
23,O=C(NCCc1ccccc1)c1ccc2c(c1)N(Cc1ccccc1)C(=O)c1ccccc1S2(=O)=O,inactive
24,COc1cc(C2/C(=C(\O)c3ccc4c(c3)CC(C)O4)C(=O)C(=O)N2Cc2ccco2)ccc1O (centres undefined),inactive
25,CC1(C)NC(=O)N(CCOc2cccc(Oc3ccccc3)c2)C1=O,inactive
26,C=CCn1c(SCc2cccc(F)c2)nc2cc(C(=O)N3CCC(C(N)=O)CC3)ccc2c1=O,inactive

row,Structure (SMILES),Potency
1,CN(C)c1ccc(CSc2ccccc2)cc1,20 µM (active)
2,COc1ccc(NC(=O)COCc2cc(-c3ccco3)on2)cc1,inactive
3,CCOC(=O)CC1C(=O)NCCN1c1nc2c(C)cccn2c(=O)c1/C=C1\SC(=S)N(C(C)CC)C1=O (centres undefined),inactive
4,Cc1ccc(-c2noc(-c3nnn(-c4cccc(C(F)(F)F)c4)c3N)n2)cc1,inactive
5,CC1CCCN(c2nc3c(S(=O)(=O)c4ccc(C(C)C)cc4)nnn3c3ccsc23)C1 (centres undefined),inactive
6,Oc1c(C(c2ccccn2)N2CCOCC2)ccc2cccnc12 (centres undefined),17.8 µM (active)
7,CCc1ccc(N(CC)c2ncnc3nc[nH]c23)cc1,inactive
8,COc1ccc(CCNc2ncnc3c2cnn3-c2ccc(C)cc2)cc1,inactive
9,O=c1nc(NO)ccn1C1CCCO1 (centres undefined),8.91 µM (active)
10,O=C(Nc1cc(C(F)(F)F)ccc1Cl)c1cc2nc(-c3ccc4c(c3)OCO4)cc(C(F)(F)F)n2n1,inactive
11,O=C(Nc1cccc2cccnc12)C(F)(F)F,inactive
12,COc1ccc(/C=C2/C(=O)OCc3cc(OC)c(OC)cc32)c(OC)c1,inactive
13,Cc1cccc(CCNC(=O)c2ccc3c(c2)nc2n3CCC(C)C2)c1 (centres undefined),inactive
14,CCc1ccccc1NC(=O)Cn1c(=O)n(-c2cccc(C)c2)c(=O)c2c1c1cc(OC)ccc1n2C,inactive
15,O=S(=O)(Nc1ccc(O)c2ccccc12)c1ccc(OC(F)(F)F)cc1,50.1 µM (active)
16,C=CCn1c(C23CC4CC(CC(C4)C2)C3)n[nH]c1=S,11.2 µM (active)
17,Fc1ccccc1Oc1ncnc2c1oc1ccccc12,inactive
18,Cn1nnc2c(N3CCN(c4ccccc4)CC3)ncnc21,inactive
19,Cc1cccc(N=Nc2c(C)[nH]n(-c3ccccc3)c2=O)c1,11.2 µM (active)
20,CCc1cccc(NC(=O)CN(c2ccc(C)c(C)c2)S(=O)(=O)c2ccsc2C(=O)OC)c1,inactive
21,Cc1cccc(N2CCN(C(=O)CCSCc3ccccc3F)CC2)c1C,inactive
22,O=C(CCS(=O)(=O)c1ccc(Br)cc1)NCCc1ccc(Cl)cc1,63.1 µM (active)
23,COc1ccccc1OCCCCCCN1CCN(C)CC1,inactive
24,CCOc1ccc(C(=O)N2CCN(CCc3ccccn3)CC2)cc1,inactive
25,COc1ccc(-c2cccc(NS(=O)(=O)c3cc(C)c(OC)c(C)c3C)c2)nn1,inactive
26,CC1CCC(NC(=O)CNC(=O)c2ccc3ccccc3c2)CC1 (centres undefined),inactive

row,Structure (SMILES),Potency
1,CCc1c(C)nc(N2CCN(Cc3ccccc3)CC2)[nH]c1=O,inactive
2,CCc1c(C)sc(NC(=O)c2cccs2)c1C(N)=O,89.1 µM (active)
3,COc1ccc(-n2c(=O)[nH]c3cc(C(=O)NCCc4ccc(OC)c(OC)c4)ccc3c2=O)c(OC)c1,inactive
4,CCN(CC)S(=O)(=O)c1ccc(C(=O)N=c2sc3cccc(OC)c3n2C)cc1,inactive
5,COc1ccc(S(=O)(=O)N2CCN(c3ccc(F)cc3)CC2)cc1-c1noc(C)n1,inactive
6,O/N=C1\CC2(Cc3nonc31)OCCO2,inactive
7,Cc1cc(C)c2oc(C(=O)Nc3ccc(S(=O)(=O)N4CCCCCC4)cc3)cc(=O)c2c1,inactive
8,COc1ccccc1/C=C/c1nc(C#N)c(NC(C)c2ccccc2)o1 (centres undefined),inactive
9,CCOC(=O)c1c(NC(=O)CCl)sc(C(=O)N(CC)CC)c1C,inactive
10,COc1ccc(C2Nc3ccccc3C(=O)N2Cc2ccc(Cl)cc2)cc1COc1ccc(NC(C)=O)cc1 (centres undefined),inactive
11,COc1cc2nc(SCC(=O)Nc3ccccc3F)n3nc(-c4ccccc4)nc3c2cc1OC,inactive
12,Cn1c(=O)n(Cc2c(F)cccc2Cl)c(=O)c2c1nc1n2CCN1c1ccc(F)cc1,inactive
13,O=C1c2ccccc2C(=O)c2c1cccc2N1CCN(Cc2ccccc2)CC1,14.1 µM (active)
14,CCC(Sc1nc2n[nH]c(C)c2c(=N)n1-c1ccccc1Cl)C(=O)N(CC)CC (centres undefined),inactive
15,COc1ccccc1C(=O)Nc1ccc(OCc2nnc3c4ccccc4c(C)nn23)cc1,inactive
16,Nc1ccc2nc3c(=O)[nH]c(=S)[nH]c3nc2c1,2.51 µM (active)
17,Cc1cccc(-n2ccnc2SCC(=O)Nc2cc(C(F)(F)F)ccc2Cl)c1,inactive
18,COc1cc2nc(NCC(C)c3ccccc3)n3nc(-c4ccccc4)nc3c2cc1OC (centres undefined),inactive
19,COCCCn1c(SCC(=O)Nc2ccccc2)nnc1-c1ccncc1,inactive
20,CCC(=O)N1CCc2cc(S(=O)(=O)NC(C(=O)NCCc3ccc(C)cc3)C(C)C)ccc21 (centres undefined),inactive
21,C#CCOCCOCCOCCNc1nc(N2CCN(C(=O)C([C@@H](C)O)n3cc([C@@H](N)CCCCN)nn3)CC2)nc(N2CCN(C(=O)[C@H](CCCCN)n3cc(CN)nn3)CC2)n1 (some centres undefined),79.4 µM (active)
22,CCOc1ccc(S(=O)(=O)N2CCCCCC2)c2ccccc12,inactive
23,CCOC(=O)c1ccc(NC(=O)CCS(=O)(=O)c2ccc3c(c2)oc(=O)n3C)cc1,inactive
24,COc1ccc(C2Nc3ccccc3C(=O)N2c2ccc(F)cc2)cc1Cn1nnc2ccccc21 (centres undefined),inactive
25,CCN(CC)C(=O)CSc1nc2cc3c(cc2c(=O)n1CCCC(=O)NCc1ccc2c(c1)OCO2)OCO3,inactive
26,N#Cc1nc(Nc2cc(F)cc(Cl)c2)nc(NC2CCCC2)n1,inactive
